# Assay outcomes deposited in PubChem by National Center for Advancing Translational Sciences (NCATS).
# Most compounds without a hit are left out; they make up all but 6% or so of the library.
# VDR inhibitor: blocks the human vitamin D receptor | P11473 | VDR-SRC2-3 peptide fluorescence polarization, 2 h | Potency, µM, inactives show max response, negative = inhibition, hits mostly inhibitors | actives 0.93% (n = 400,000)
# Target sequence (P11473 whole entry, looked up): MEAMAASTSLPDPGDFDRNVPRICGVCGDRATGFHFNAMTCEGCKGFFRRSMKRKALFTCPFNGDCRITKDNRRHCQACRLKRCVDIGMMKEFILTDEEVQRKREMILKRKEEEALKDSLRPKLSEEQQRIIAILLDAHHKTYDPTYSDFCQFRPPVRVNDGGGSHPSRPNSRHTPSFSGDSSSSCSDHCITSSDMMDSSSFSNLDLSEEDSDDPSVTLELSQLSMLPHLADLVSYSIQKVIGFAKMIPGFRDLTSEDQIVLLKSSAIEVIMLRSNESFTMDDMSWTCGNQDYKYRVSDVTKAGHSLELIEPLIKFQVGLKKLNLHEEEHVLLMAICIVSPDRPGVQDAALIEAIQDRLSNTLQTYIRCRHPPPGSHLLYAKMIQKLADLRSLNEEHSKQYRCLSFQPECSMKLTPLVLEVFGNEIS
#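 Reagent solutions, kept cold and dark, are dispensed first; compounds are then pinned in at 23 nl, plates briefly spun, and incubated 2 h at ambient temperature. Inhibition of VDR–SRC2-3 peptide binding is read by fluorescence polarization.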
# PLK1 PBD block: PLK1 (human) polo-box domain binding inhibition; Potency, µM, inactives show max response, negative = inhibition, actives largely listed as inhibitors; Plk1 PBD binding of FITC phosphopeptide, fluorescence polarization; P53350; AID 720504; actives 2.8% (n = 360,000); also: series mostly up to about 57 µM; nearly all actives have a fitted effect of over 65% in size
# Tau fibril ThT: blocks human tau fibril formation measured by thioflavin T; actives 2.1% (n = 270,000); P10636; Potency, µM (titrated, usually from 57.4 µM), without a hit: top-dose activity, negative = inhibition, actives largely listed as inhibitors; AID 1460; recombinant tau K18 P301L, heparin-induced fibrillization, ThT fluorescence; also: nearly all actives have a fitted effect of over 55% in size
# Target sequence (P10636 561-689 P618L limits assumed): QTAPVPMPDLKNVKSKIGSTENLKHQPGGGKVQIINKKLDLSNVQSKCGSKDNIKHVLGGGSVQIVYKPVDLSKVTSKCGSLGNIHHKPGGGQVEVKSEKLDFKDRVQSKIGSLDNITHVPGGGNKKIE
#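 Aggregation was driven by heparin (20 uM final) acting on recombinant tau […] bearing P301L in 100 mM sodium acetate pH 7; fibrils were detected with Thioflavin T.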
# Tau fluor cs: counter-screen for tau fibril formation inhibitors. actives 0.93% (n = 280,000). Potency, µM (doses to about 57.7 µM), for inactives: at the top dose activity change, negative = decrease. tau K18 P301L (four-repeat tau fragment) Alexa594 fluorescence, heparin fibrillization; also: nearly all actives have a fitted effect of over 55% in size
#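 Human K18 P301L tau (15 uM unlabeled plus 0.24 uM Alexa 594-labeled, final) in 100 mM sodium acetate pH 7 was mixed with compound and 20 uM heparin and incubated 6 hr at 37 C.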
# Sfp inh: Sfp phosphopantetheinyl transferase inhibition; Biochemical Sfp PPTase activity, qHTS; Potency, µM, inactives show largest response in the series, negative = inhibition, hits mostly inhibitors; actives 3.5% (n = 310,000);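 also: the enzyme is Sfp with the accession as filed and its product quenches rhodamine fluorescence; 0% = enzyme reaction without inhibitor and -100% = no enzyme wells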
#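 Reaction rates are the 30-min fluorescence difference (ex 525, em 598 nm) in wells containing 15 nM Sfp, 5 uM rhodamine-CoA and 12.5 uM BHQ-2-YbbR at pH 7.6 with 10 mM MgCl2.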
# Tau fibril FP: inhibitors of human tau fibril formation; actives 0.39% (n = 280,000); K18 P301L tau heparin fibrillization, Alexa594 FP, 6 h; P10636; Potency, µM (series often up to 57.7 µM), inactives show top-dose activity, negative = inhibition, hits mostly inhibitors; AID 1468; also: nearly all actives have a fitted effect of over 55% in size
#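 Human tau K18 […] P301L fragment, 15 uM unlabeled plus 0.24 uM Alexa 594-labeled tau (final), with compound and 20 uM heparin in 100 mM sodium acetate pH 7; 6 hr at 37 C, then Alexa 594 FP read.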
# * hit, by the source's call; u = inconclusive; x = no result given; [ ] = dose if it differs, or a comment. Calls follow the shape of the dose curve; as a rule, active = well fitted curve in the direction sought with a large enough effect; inconclusive = small, poorly fitted or top-dose-only effect, or another doubt; inactive = no such curve, though single readings can be large; an effect the other way counts as inactive or inconclusive. Unless noted, % is scaled to controls: 0 for no effect and ±100 for the full control effect; potency is read from the fitted curve at half-maximal effect.
SMILES,VDR inhibitor,PLK1 PBD block,Tau fibril ThT,Tau fluor cs,Sfp inh,Tau fibril FP
CCn1c(SCC(=O)Nc2ccc3c(c2)OCO3)nc2c1c(=O)n(C)c(=O)n2C,0%,-4%,-16%,-8%,18%,1%
O=C(Nc1ccc(-c2csc(Nc3ccccc3)n2)cc1)c1cccc(C(F)(F)F)c1,4%,7%,u,u,0%,1%
COc1cc(/C=N/NC(=O)[C@H](Cc2c[nH]c3ccccc23)NC(=O)OCC(C)C)cc([N+](=O)[O-])c1O,-13%,-9%,14µM*,u,6%,u
CCOc1ccc(-c2csc(NC(=O)c3cccc(N4C(=O)CCC4=O)c3)n2)cc1,-4%,-6%,x,3%[0.0958 µM],1%,5%[0.0958 µM]
Cn1ccc(C(=O)NC(=S)N2CCSCC2)n1,-12%,-20%,-3%,-3%,45µM*,-6%
CCOC(=O)c1c(C)[nH]c(N=Nc2cc(C(=O)O)cc(C(=O)O)c2)c1C,-7%,-11%,u,-5%,-2%,-1%
COc1ccccc1/C=C/c1nc2ccccc2n1C(C)C,-7%,x,u,-14%,x,-5%
CC(=O)c1cn(CC(=O)Nc2cccc(C)c2C)c2ccccc12,8%,-12%,-12%,-10%,45µM*,-1%
CCCCn1c(-c2nn(C)c(C)c2Cl)n[nH]c1=S,1%,-15%,-10%,0%,8%,0%
O=C(Cn1ncc2c3ccccc3n(Cc3ccccc3)c2c1=O)NCCCN1CCCCC1,27%,x,-12%,-10%,x,0%
COc1cccc(CNC(=O)c2ccc3nc(-c4ccc(F)cc4)c(-c4ccc(F)cc4)nc3c2)c1,-7%,x,7%,-10%,x,-14%
Cc1cc(C)c(C)c(N=Nc2nc3ccccc3n2C)c1C,-14%,u,8.9µM*,u,56µM*,-20%
Cc1ccc(S(=O)(=O)SCCCSS(=O)(=O)c2ccc(C)cc2)cc1,50µM*,2.4µM*,x,x,x,x
C=CCc1cccc2cc(C(=O)Nc3ccc(S(=O)(=O)Nc4nnc(CC)s4)cc3)c(=O)oc12,-17%,21µM*,u,-4%,79µM*,5%
O=C(Nc1ccc(S(=O)(=O)N2CCCCC2)cc1)c1ccccc1Cl,-17%,30µM*,-14%,-25%,0%,1%
O=C(O)c1ccc(COc2ccccc2/C=C2/NC(=O)N(c3cccc(Cl)c3)C2=O)cc1,0%,-21%,-11%,-4%,-3%,3%
Cn1cccc1CC(=O)N/N=C/C=C/c1ccco1,u,-1%,-10%,-11%,14µM*,-2%
COCCNC(=O)c1ccc2c(=O)n(CCCN3CCCC3=O)c(=S)[nH]c2c1,-14%,0%,-4%,-6%,50µM*,-4%
CCOC(=O)c1ccc2nc(C)cc(Nc3ccc(OC(C)C)cc3)c2c1,-8%,x,u,u,x,8%
CCOc1ccc(-n2c(-c3ccco3)n[nH]c2=S)cc1,0%,-7%,-12%,-16%,50µM*,-8%
Cc1sc(/C=C2\C(=O)ON=C2c2ccccc2)cc1Br,x,x,-8%,-4%,11%,-4%
O=C(Nc1nc2ccc(F)cc2s1)C1CCN(S(=O)(=O)c2cc([N+](=O)[O-])ccc2Cl)CC1,23%,-21%,u,7.1µM*[quencher],u,u
COc1ccc(C2=NN(S(C)(=O)=O)C(c3cccs3)C2)cc1 (centres undefined),-1%,-7%,-5%,-11%,-17%,-1%
CC(/C=C1\SC(=S)N(NC(=O)c2ccccc2C)C1=O)=C\c1ccccc1,-11%,-6%,4µM*,u,3%,2%
O=c1c(-c2ccccc2)c1-c1ccccc1,45µM*,x,u,-23%,13%,u
SMILES,VDR inhibitor,PLK1 PBD block,Tau fibril ThT,Tau fluor cs,Sfp inh,Tau fibril FP
COc1ccc(-c2cn[nH]c2-c2ccc(OCc3ccccc3)cc2O)cc1OC,6%,3%,-3%,3.2µM*[quencher],8%,u
Cc1cc(OC(C)C(=O)N2CCN(CCc3ccccn3)CC2)ccc1Cl (centres undefined),1%,x,2%,-5%,x,-2%
FC(F)Oc1ccc(-c2csc(NNC3=NCCCCC3)n2)cc1,u,3.8µM*,28µM*,-29%,22µM*,u
Cc1ccccc1NC(=O)c1sc2nc(-c3ccncc3)ccc2c1N,-19%,x,5µM*,10µM*[quencher],x,13%
CCc1ccc2[nH]c(=O)c(CN(Cc3ccccc3)Cc3nnnn3Cc3ccccc3)cc2c1,-10%,x,x,x,x,x
Cc1ccc2c(C(=O)CN3CCSCC3)c(C)[nH]c2c1,-22%,19µM*,-9%,-1%,7%,0%
COC(=O)[C@H](Cc1ccccc1)NC(=O)C/C=C\[C@@H](C)[C@@H](CO)OC,x,x,-9%[11.5 µM],-4%[11.6 µM],8%,5%[11.6 µM]
CCCCC(C(=O)O)C(C)CC(=O)Nc1nncs1 (centres undefined),-23%,21µM*,-5%,-2%,12%,-5%
COc1ccccc1-n1cnnc1SCC(=O)Nc1ncc(Cl)cc1Cl,-18%,30µM*,8%,6%,9%,6%
Cc1cc2c(cc(C(=O)NCc3cccnc3)n2Cc2ccc(Cl)cc2)o1,-3%,-10%,u,-13%,45µM*,3%
O=C1C2C3C=CC(CC3)C2C(=O)N1c1ccc(F)cc1 (centres undefined),1%,7%,x,x,26%,x
Cc1ccc(-c2nc(-c3nccc4ccccc34)oc2-c2ccccc2)cc1,-9%,-25%,-12%,-19%,-20%,u
COC(=O)NC1CCC(NC(=O)OC)CC1 (centres undefined),-12%,27µM*,5%,9%,4%,-3%
O=C(COC(=O)C12CC3CC(CC(Br)(C3)C1)C2)NCc1ccco1,-5%,x,x,x,x,x
O=C(c1ccc2nc(Cc3ccccc3F)oc2c1)N1CCCC1,-16%,-1%,x,x,11%,x
CCOc1ccc(NC(=O)CN(C)C(=O)c2ccccc2SCc2c(C)noc2C)cc1OCC,u,-7%,x,x,x,x
O=C(O)C(=O)/C(=C\c1cccc2ccccc12)c1ccc2ccccc2n1,2%,67µM*,u,-25%,-3%,-8%
CCNc1ncc2nc(-c3ccc(Cl)cc3)c(=O)n(C3CC3)c2n1,6%,x,x,x,8%,x
CCc1ccc(NCc2cc3cc4c(cc3n(CC(=O)Nc3ccc(F)cc3)c2=O)OCCO4)cc1,1%,x,3%,u,x,13%
CCc1c(C)sc(NC(=S)Nc2cccnc2)c1C(=O)OC,-12%,u,-11%,u,20µM*,-13%
C/C(=N\NC(=O)c1ccc(Br)cc1)C1C(=O)c2ccccc2C1=O,-12%,u,4µM*,u,2%,u
Nc1nc2n(n1)C(=O)CC(c1ccccc1)N2 (centres undefined),5%,27µM*,-2%,-5%,28%,-10%
Cc1ccc(S(=O)(=O)N(C)CC(=O)N2CCN(C(=O)c3ccco3)CC2)cc1,-2%,3%,-9%,4%,-13%,3%
COc1ccc(C)cc1NC(=O)CSc1ccc(-c2ccco2)nn1,u,u,x,x,18µM*,x
CC(C)CN(CC(C)C)S(=O)(=O)N1CCC(C(=O)NCc2cccnc2)CC1,-28%,27µM*,-10%,-7%,14%,-3%
C/C(=N\Nc1ccc([N+](=O)[O-])cc1)c1ccc(N2CCOCC2)cc1,-6%,4%,u,u,-15%,u
